Screening results: PubChem, Broad Institute
Rows were chosen to be rich in hits. Some 3% of all compounds tested hit in one or more screens of this group.
esBAF inh = inhibitors of esBAF chromatin remodeling in mouse ES cells; reporter increase, % at 12.5 µM; Bmi1-luciferase knock-in reporter, 24 h; 100% = twice the neutral-well signal; 2% of 350,000 active; in the data active means activation above about 40%;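 further: 0% = median of the plate's neutral control wells and 100% = double that signal; a rise in the Bmi1 reporter signal indicates esBAF inhibition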
N-glyco inh = N-linked glycosylation inhibition; D54 ERlucT glycosylation luciferase reporter, 24 h; percent of 100 nM tunicamycin response; reporter increase, % at 12.5 µM; 0.23% of 360,000 active;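 active means mean luciferase reporter signal, scaled so untreated is 0 and the glycosylation-blocking control 100, at or above a set limit in every replicate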;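 further: luciferase carries N-glycosylation sites so blocking glycosylation raises the light; 0% = median of neutral control wells and 100% = median of 100 nM tunicamycin wells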
MITF act = MITF TRPM1 promoter activation in melanoma cells; SK-MEL-5 TRPM1-promoter luciferase, 24 h; % of positive control, neutral wells = 0; activation, % at 12.5 µM; 0.75% of 300,000 active; AID 588334;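 active means mean activation of at least 80% with every replicate also reaching 80%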;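 further: 0% = neutral control wells and 100% = parthenolide positive control wells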
PfHsp90 set2 = growth inhibition of yeast expressing Plasmodium Hsp90; S. cerevisiae expressing PfHsp90, BacTiter-Glo ATP, 48 h; yeast lacking PDR1 and PDR3 efflux regulators; AID 504621; 0.32% of 310,000 active; inhibition, % at 9.4 µM;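 active means every replicate shows inhibition above about 80%, whatever the replicate mean, limit read from the data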;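 further: 0% = DMSO neutral controls and 100% = 20 µM radicicol positive controls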
Vif imaging = inhibitors of HIV Vif; HEK293T cells, Vif self-association by quenched fluorescence, imaging, 24 h; AID 602346; inhibition, % at 7.49 µM; 0.35% of 340,000 active; in the data active means inhibition above about 50%, passing the limit was not always enough
Wnt bcat act = Wnt/beta-catenin pathway activation. Wnt/beta-catenin reporter cell assay, activator, plate reader. activation, % at 9.35 µM. 1.2% of 300,000 active. AID 743398; in the data active means activation above about 30%, passing the limit was not always enough;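 further: 0% = neutral control wells and 100% = positive control wells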
Starred values were filed as active, the others as inactive; ? = inconclusive; . = no result given.

SMILES	esBAF inh	N-glyco inh	MITF act	PfHsp90 set2	Vif imaging	Wnt bcat act
C[C@H]1CN([C@@H](C)CO)C(=O)c2cccc(NS(=O)(=O)c3ccccc3)c2O[C@@H]1CN(C)C(=O)Nc1ccc2c(c1)OCO2	56.5*	.	.	.	.	.
Cc1[nH]n(-c2ccccc2)c(=O)c1N=Nc1ccc2c(c1)OCCO2	.	-0.3	73.9	-7.6	8.3	35.2*
CC(=O)C1=C(O)C(=O)N(c2ccccn2)C1c1ccc(Cl)cc1 (stereo not given)	47.2*	0.8	37.9	7.8	0.2	-1.0
CC(NC(=O)c1noc2c1CCCCC2)c1ccccc1 (stereo not given)	44.8*	1.9	22.6	-0.5	-2.1	0.0
CCc1ccc(/C=N\NC(=O)c2ccc(Br)o2)s1	.	3.4	51.1	18.4	1.5	.
CC(=O)c1cnc2c(-c3ccccc3)cnn2c1C	?	1.1	27.5	-15.4	22.0	.
Cc1noc(C)c1S(=O)(=O)Nc1ccc2c(c1)C(=O)N([C@@H](C)CO)C[C@H](C)[C@@H](CN(C)S(=O)(=O)c1ccc(Cl)cc1)O2	-3.7	.	.	.	.	.
COC(=O)c1ccccc1OCCOc1ccccc1C(=O)OC	-6.6	1.0	-12.4	-2.8	-4.8	-0.8
CC(=O)N(C)C[C@@H]1Oc2ncc(C#CC3(O)CCCC3)cc2C(=O)N([C@@H](C)CO)C[C@@H]1C	-2.9	.	.	.	.	.
CCc1nnc(NC(=O)c2cccc(NC(=O)C(C)C)c2)s1	.	-1.5	35.7	34.5	-8.0	23.9
Cc1c(C(=O)Nc2nnc(C3CC3)s2)oc2ccccc12	52.8*	-1.4	64.8	10.4	-10.8	45.1*
c1ccc(CN2CCN(c3nc4ccccc4s3)CC2)cc1	?	-6.4	77.5	.	-0.4	40.2*
Cc1cc(NC(=O)CSCC(=O)Nc2ccccc2Oc2ccccc2)no1	.	-8.5	-9.4	5.1	-6.8	-1.7
O=C(CN(CCc1ccccc1)S(=O)(=O)c1ccc(Cl)cc1)N/N=C/c1ccc2c(c1)OCO2	.	-4.6	-4.0	0.5	6.8	34.0*
O=C1Nc2ccccc2Nc2ncccc21	-9.0	1.2	-5.1	30.1	-6.6	.
Cc1sc2nc3c4ccccc4c(NCc4ccco4)nn3c(=O)c2c1C	.	1.9	85.2*	5.5	7.9	.
CCOC(=O)c1cc(-c2ccccc2)n(CCC(=O)O)c1C	-3.6	0.1	-13.1	-27.9	1.1	-3.5
CCc1nc2cc3sc(CC)nc3cc2s1	76.2*	-3.3	64.0	.	6.3	16.1
COCCCN(C(=S)Nc1c(C)cc(C)cc1C)C(C)c1ccccn1 (stereo not given)	1.6	0.8	-17.8	-13.7	-1.9	-1.9
Cc1cc(C)nc(N2CCCC(C(=O)NCCc3ccccc3F)C2)n1 (stereo not given)	-4.3	-1.9	-4.9	8.2	.	0.9
CCn1cnc2cc(NCc3ccc(Br)cc3)ccc21	.	.	.	.	.	35.9*
CS(=O)(=O)N1CCCCN2[C@H](CO)[C@H](c3ccc(-c4cccc(C#N)c4)cc3)[C@@H]2C1	7.3	.	.	.	.	.
Cc1ccc(-c2nc(-c3cccnc3)no2)c(C)c1	44.5*	-8.5	.	.	1.5	.
O=C(c1cc(COc2ccc(F)cc2Cl)on1)N1CC[C@@H]2CCCC[C@H]2C1	4.3	1.4	13.6	-22.6	7.7	1.2
COc1cc(-c2nnc(COc3ccc(Cl)cc3C)o2)cc(OC)c1OC	-4.0	0.3	2.4	-0.1	?	-5.3
SMILES	esBAF inh	N-glyco inh	MITF act	PfHsp90 set2	Vif imaging	Wnt bcat act
COc1ccc(NC(=O)c2cc(-c3ccco3)on2)cc1	.	-0.3	91.7*	-43.9	-11.1	42.3*
O=C(Cc1ccccn1)N[C@@H]1CC[C@@H](CCn2cc(-c3cccnc3)nn2)O[C@@H]1CO	2.9	.	.	.	.	.
O=C(CCc1ccccc1)Nc1ccc(N2CCCCC2)cc1	49.8*	-0.2	67.4	4.0	-3.1	.
COc1ccc(C)c2sc(=NC(=O)c3ccccc3)n(C)c12	51.1*	-3.4	.	14.9	23.2	?
NC(=O)c1ccc(N=Cc2ccc([N+](=O)[O-])s2)cc1	.	43.9*	-51.2	104.4*	.	-1.2
Cn1c(CNc2ccccc2)nc2ccccc21	66.0*	1.0	-7.3	-28.7	.	.
COc1cccc(-c2noc(CCC(=O)N3CCN(c4cc(C)ccc4C)CC3)n2)c1	1.6	0.9	-0.2	-1.9	-5.8	-1.0
COc1ccc(NC(=O)c2cccc(OC(F)F)c2)cc1Cl	57.3*	0.0	51.8	-1.8	-1.6	.
COc1ccccc1-c1noc(CCC(=O)N2CCN(c3cc(C)ccc3C)CC2)n1	-4.4	-0.2	9.7	-12.2	-9.2	-2.9
